proKLK7 act: proKLK7 zymogen activators, primary screen, biochemical, fluorescence intensity | 370,000 compounds, 0.9% hits | purified proKLK7, EDANS-DABCYL substrate fluorescence; 100% is mature enzyme control, 0% vehicle | Kallikrein-7 (Homo sapiens), P49862 | activation, % at 7 µM;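 active = activation above the mean of all tested compounds plus 3 SD, computed per campaign excluding outliers beyond control limits, cut at about 13% in these data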
ADAM10 inh: human ADAM10 inhibitors, primary screen, biochemical, QFRET, HTS; Disintegrin and metalloproteinase domain-containing protein 10 (Homo sapiens), O14672; recombinant ADAM10, EDANS/DABCYL FRET peptide cleavage, 3 h; inhibition, % at 7 µM; 370,000 compounds, 0.62% hits; AID 720582, 2013;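 active = inhibition above a per-campaign cutoff equal to the mean of compounds falling between control-based bounds plus 3 SD, cut at about 20% in these data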;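 also: 0% = DMSO wells while the 100% control is not disclosed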
ADAM17 inh: ADAM17 inhibitors, primary screen, biochemical, QFRET; inhibition, % at 6.95 µM; 370,000 compounds, 0.83% hits; recombinant ADAM17, EDANS/DABCYL FRET peptide cleavage;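 active = inhibition above the mean of compounds lying between control limits plus 3 SD, set per campaign, cut at about 8.5% in these data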;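 also: 0% = DMSO-only wells as the low control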
HGIII-sPLA2 inh: human group III sPLA2 inhibitors, primary screen, biochemical, QFRET, BODIPY PC-A2 liposome substrate; Group 3 secretory phospholipase A2 (Homo sapiens), Q9NZ20; QFRET BODIPY PC-A2 liposome hydrolysis, fluorescence; inhibition, % at 12.2 µM; 370,000 compounds, 0.56% hits;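 active = inhibition above mean plus 3 SD of compounds lying within the high and low control bounds, cut at about 19% in these data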;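 also: 0% = median of test compound wells and 100% = no enzyme DMSO wells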
Target sequence (Q9NZ20 whole entry, looked up): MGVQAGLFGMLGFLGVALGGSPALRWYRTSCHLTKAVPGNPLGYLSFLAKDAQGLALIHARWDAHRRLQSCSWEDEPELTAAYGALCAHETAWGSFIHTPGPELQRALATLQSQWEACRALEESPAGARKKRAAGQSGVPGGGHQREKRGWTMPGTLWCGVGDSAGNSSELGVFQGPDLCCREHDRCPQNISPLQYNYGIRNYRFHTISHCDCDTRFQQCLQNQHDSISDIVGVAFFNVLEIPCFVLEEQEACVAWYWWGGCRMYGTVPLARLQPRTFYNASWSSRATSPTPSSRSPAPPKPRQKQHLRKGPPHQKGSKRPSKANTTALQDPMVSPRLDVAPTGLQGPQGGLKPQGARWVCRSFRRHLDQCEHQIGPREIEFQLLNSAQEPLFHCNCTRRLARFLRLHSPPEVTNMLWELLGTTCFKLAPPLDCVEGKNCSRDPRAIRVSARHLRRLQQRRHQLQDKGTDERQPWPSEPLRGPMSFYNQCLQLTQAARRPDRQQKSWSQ
CendR NRP1 mod: modulators of CendR peptide binding to NRP-1, primary screen, biochemical, fluorescence polarization, uHTS. Neuropilin-1 (Homo sapiens), O14786. FAM-RPARPAR peptide binding to NRP-1. inhibition, % at 25 µM. 360,000 compounds, 0.85% hits;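 active = inhibition or corrected inhibition above about 18%, plus a signal ratio from 0.5 to 1.5, limit read from the data, passing the limit was not always enough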
The depositor's hits bear a star; i = inactive; / = no result given. Shown are actives, neighbours in structure and some others; about 3.4% of the full set was active somewhere.

SMILES	proKLK7 act	ADAM10 inh	ADAM17 inh	HGIII-sPLA2 inh	CendR NRP1 mod
O=C(Nc1ccccc1N1CCOCC1)[C@@H]1O[C@H](CO)[C@H](O)[C@H](O)[C@H]1O	-1	-12	-3	6	32*
CCOC(=O)c1oc2ccc3c(c2c1C)C(=O)CC1(CCN(C(=O)OCC)CC1)O3	0	-32	-11	-2	-18
COc1ccccc1NC(=S)N(Cc1ccco1)Cc1cc2cccc(C)c2[nH]c1=O	1	-4	-1	-5	40*
COCCN(C(=O)CNC(=O)c1cccs1)C(C(=O)NC1CCCC1)c1cccs1 (stereo unspecified)	0	2	-3	-7	19*
Cc1ccccc1C(=O)N(C)[C@H]1C[C@H]2c3[nH]c4c(-c5ccccc5)cccc4c3CCN2C[C@H]1[C@H](C)O	2	-120	-34	7	/
COc1ccc2cc(C(=O)NCc3ccccc3)c(=Nc3ccc(C(=O)O)cc3)oc2c1	1	-352	-116	6	46*
C#CC(C)(O)C1CC(CC(=O)O)C1(C)C (stereo unspecified)	/	/	/	/	3
CN(C)Cc1c(C(C)(C)O)[nH]c2cc(F)ccc12	0	-8	-2	-1	/
O=C(Cn1ccc(NC(=O)OCc2ccccc2)nc1=O)NCCN1CCOCC1	0	-9	0	3	38*
COC1=C[C@H](C(=O)N[C@H]2CCCC[C@@H]2NC(C)=O)[C@@]2(C)Cc3ccccc3[C@H]2CC1=O	0	-6	-2	12	/
CN(NC(=O)Nc1ccc(Cl)cc1)c1c(Cl)c(Cl)nn1C	0	5	-6	4	20*
CCCCC(=O)N(C)c1c(CC)nc2c(OCc3ccccc3C)cccn12	0	-15	-7	-4	22*
C=CCOC(=O)C1=C(C)NC(SCC(=O)N(CC)CC)=C(C#N)C1c1ccccc1 (stereo unspecified)	0	-17	7	-4	4
O=C(NNC(=S)NCc1ccco1)c1ccc(Cl)s1	1	-2	-3	-14	8
CN1C2=N[C@H](c3ccccc3Br)CC(=O)N2/C(=C\c2ccccc2)[C@@H]1c1ccccc1	/	10	3	-3	/
COC1=C(c2ccccc2)C(=O)c2ccccc2C1=O	0	-5	-1	1	32*
O=C(CSc1nnc(-c2ccncc2)n1-c1ccccc1)Nc1ccc2c(c1)OCCO2	1	-1	-1	4	/
COc1ccc(CNS(=O)(=O)c2ccc(C)cc2)cc1	0	-9	-3	-11	28*
CCCC(=O)N1CCC[C@]2(CC[C@@H](CCC#N)O2)C1	0	-6	-3	11	/
CCOC(=O)Cc1csc(NC(=O)Nc2ccc(Cl)cc2)n1	0	4	3	-6	26*
COc1ccc(Cn2ccc3ccc(-c4ccc5ccn(C(=O)c6ccc(C)cc6)c5c4)cc32)cc1	-6	-29	-7	0	/
O=C(CC12CC3CC(CC(C3)C1)C2)N/N=C/c1ccncc1	-1	2	0	-2	18*
CC1(C(=O)NCCN2CCOCC2)C=CCN1C(=O)c1ccccc1 (stereo unspecified)	0	5	-3	9	10
Cc1cccc2sc(NC(=O)C3CCN(S(=O)(=O)c4cc([N+](=O)[O-])ccc4Cl)CC3)nc12	0	20*	6	-10	-5
CN(C)S(=O)(=O)c1ccc(C(=O)Oc2coc(CSc3ncccn3)cc2=O)cc1	0	1	0	0	1
COc1cccc(NC(=O)C2CCCN2C(=O)NCc2ccccc2)c1 (stereo unspecified)	0	-13	-3	17	/
O=C(Nc1ccc(SC(F)F)cc1)C12CCC(CC1)C2	0	-10	3	2	-3
CCN(CC)S(=O)(=O)c1ccc(-c2nnc(SCC(=O)N3c4ccccc4CC3C)n2CC)cc1 (stereo unspecified)	0	-15	2	3	26*
Cc1nn(-c2ccccc2)c(C)c1/C=N\N1CCN(c2ccc(Cl)cc2)CC1	0	2	-4	5	25*
CN1C(=S)SC(N(O)C(=O)Nc2ccccc2)C1(C)C (stereo unspecified)	1	2	-1	-4	-11
